From PubChem
The list is not random: actives were taken first. Their share in the collection is about 2.4%.
CRFBP-R2 block: antagonists of CRF-BP/CRF-R2 complex, primary screen, cell-based, HEK293, calcium dye fluorescence, uHTS; CRF-induced calcium fluorescence; inhibition, % at 11.8 µM; 350,000 tested, 0.59% active;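 active = inhibition of the ligand-induced calcium signal above about 50% at the single tested concentration, limit read from the data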
ABHD5 PLIN5 PPI: ABHD5-PLIN5 interaction inhibitors, primary screen, cell lysate, split luciferase complementation, luminescence | Split G. princeps luciferase complementation, 4 h | inhibition, % at 4 µM | 360,000 tested, 0.78% active | AID 602281, 2012;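 active = inhibition above the mean inhibition across every tested compound plus 3 SD, cut at about 22% in these data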
TLR4 MyD88 comp: inhibitors of TLR4-MyD88 association in cells, primary screen, cell-based, HeLa CL3-4, BLA complementation, FRET ratio | Toll-like receptor 4 (Homo sapiens) + Myeloid differentiation primary response protein … | HeLa CL3-4 TLR4/MyD88 BLA complementation | inhibition, % at 8.4 µM | 200,000 tested, 0.18% active; in the data active = inhibition above about 25%
NOD2 RIPK2 PPI: NOD2-RIPK2 binding disruptors in cells, primary screen, fluorescence, CHO cells, BLA complementation | CCF4 ratio | inhibition, % at 4.98 µM | 360,000 tested, 0.38% active | Receptor-interacting serine/threonine-protein kinase 2 (Homo sapiens), O43353; in the data active = inhibition above about 21%
m5-HT2A agonist: mouse Htr2a agonists via beta-arrestin recruitment, primary screen, cell-based, luminescence | activation, % at 7.6 µM | AID 624169, 2012 | CHO-K1 mHTR2A beta-arrestin complementation; percent of 30 µM serotonin response | 360,000 tested, 0.66% active;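 active = activation above a run cutoff, the mean activation of all tested compounds plus 3 SD, cut at about 14% in these data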
TLR9-MyD88 block: inhibitors of TLR9-MyD88 association in cells, primary screen, cell-based, CHO, BLA complementation, fluorescence | CCF4 FRET ratio | inhibition, % at 4.98 µM | 340,000 tested, 0.21% active;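 active = inhibition above the mean over all tested compounds plus 3 SD, cut at about 21% in these data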
MOR ag counter: OPRM1 agonists via beta-arrestin recruitment, confirmation, counter-screen for mouse HTR2A agonist project, cell-based, luminescence, single concentration | AID 624380, 2012 | 2,300 tested, 5.3% active | U2OS OPRM1 beta-arrestin PathHunter; DMSO 0%, DAMGO 9.3 µM 100% | shares compounds with m5-HT2A agonist | activation, % at 9.3 µM;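 active = mean activation above the mean of DMSO-only wells plus 3 SD, cut at about 0.5% in these data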
Target sequence (P35372 whole entry, looked up): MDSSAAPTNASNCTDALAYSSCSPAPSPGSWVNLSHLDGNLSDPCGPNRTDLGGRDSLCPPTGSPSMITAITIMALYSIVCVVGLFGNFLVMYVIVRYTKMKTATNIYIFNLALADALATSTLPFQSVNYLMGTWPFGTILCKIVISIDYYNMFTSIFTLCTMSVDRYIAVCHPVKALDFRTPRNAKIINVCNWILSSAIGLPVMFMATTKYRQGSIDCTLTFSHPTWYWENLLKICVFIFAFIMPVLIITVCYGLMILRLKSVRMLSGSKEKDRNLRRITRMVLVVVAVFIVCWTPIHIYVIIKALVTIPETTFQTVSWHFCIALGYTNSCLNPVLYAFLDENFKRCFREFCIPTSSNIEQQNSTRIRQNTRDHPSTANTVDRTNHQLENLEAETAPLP
HTR2A ag conf: mouse HTR2A agonists, beta-arrestin recruitment, confirmation, cell-based, luminescence, CHO-K1 PathHunter, triplicate. 2,300 tested, 19% active. DMSO 0%, 30 µM serotonin 100%. activation, % at 7.6 µM. shares compounds with m5-HT2A agonist;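 active = mean activation across triplicates above the hit threshold derived in the original primary screen, cut at about 15% in these data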
Large screens that a line does not name were inactive (follow-up assays come after a bar, where shown).

COc1cccc(CNC(=O)CN2C(=O)COc3ccc(S(=O)(=O)N4CCCCC4)cc32)c1	m5-HT2A agonist 16.1 (no result: TLR4 MyD88 comp) | MOR ag counter inactive | HTR2A ag conf inactive
CC(C)N=c1scc(-c2ccco2)n1/N=C/c1ccc(O)c(O)c1	m5-HT2A agonist 18 | MOR ag counter 1.1 | HTR2A ag conf inactive
COc1ccc(/C(O)=C2/C(=O)C(=O)N(CCCN3CCOCC3)C2c2ccc(C(C)C)cc2)cc1 (stereo not given)	m5-HT2A agonist 14.6 (no result: TLR4 MyD88 comp) | MOR ag counter inactive | HTR2A ag conf inactive
[O-][n+]1cc(Cl)cc(Cl)c1	none (no result: CRFBP-R2 block, TLR4 MyD88 comp, TLR9-MyD88 block)
O=C(CSc1nnc(CNC(=O)c2ccc(F)cc2)o1)Nc1nccs1	m5-HT2A agonist 14 (no result: TLR4 MyD88 comp) | MOR ag counter inactive | HTR2A ag conf inactive
O=C(C1CC(=O)N(c2ccc3c(c2)OCCO3)C1)N1CCN(S(=O)(=O)c2ccc(F)cc2)CC1 (stereo not given)	none (no result: TLR4 MyD88 comp)
CC(C)C[C@@H]1COc2cccc(N(C)CCO)c2S(=O)(=O)N1	none (no result: CRFBP-R2 block, TLR4 MyD88 comp, TLR9-MyD88 block)
O=C(CN1C(=O)c2ccccc2S1(=O)=O)NC1CCCCCC1	none
Cc1ccc(C(=O)c2cc([N+](=O)[O-])ccc2N2CCOCC2)c(C)c1	m5-HT2A agonist 15 | MOR ag counter inactive | HTR2A ag conf inactive
CC(=O)N1Cc2ccccc2CC1C(=O)NCc1ccccc1F (stereo not given)	m5-HT2A agonist 15.9 (no result: TLR4 MyD88 comp) | MOR ag counter inactive | HTR2A ag conf inactive
Cc1ccc(/C=C/C(=O)c2c(C)cc(C)[nH]c2=O)cc1	none
CC(C)c1ccc(CN(C(=O)c2cccs2)C2CCS(=O)(=O)C2)cc1 (stereo not given)	m5-HT2A agonist 15 (no result: TLR4 MyD88 comp) | MOR ag counter inactive | HTR2A ag conf inactive
Cc1ccccc1S(=O)(=O)NC(=O)C1(C)CCN1C(=O)CC1CCCCC1 (stereo not given)	none (no result: CRFBP-R2 block, TLR4 MyD88 comp, TLR9-MyD88 block)
CC(=O)CSc1nc(C(F)(F)F)cc(=O)n1-c1ccccc1	none
COC(=O)[C@@]1(Cc2ccc(F)cc2)[C@H]2c3cc(C(=O)N(C)C)n(CCO)c3C[C@H]2CN1C(=O)c1ccccc1	none (no result: CRFBP-R2 block, TLR4 MyD88 comp, TLR9-MyD88 block)
NS(=O)(=O)c1ccc(NC(=O)COC(=O)C2CC(=O)N(Cc3ccccc3)C2)cc1 (stereo not given)	m5-HT2A agonist 16 | MOR ag counter inactive | HTR2A ag conf inactive
CC(=O)Nc1ccc(OCc2cccc([N+](=O)[O-])c2)cc1	none
CC(C)OC(=O)/C=C1\C[C@@H](c2ccccc2C(F)(F)F)O[C@@H](c2ccccc2C(F)(F)F)O1	none (no result: CRFBP-R2 block, TLR4 MyD88 comp, TLR9-MyD88 block)
CCN1CCN(C(=O)/C=C/c2ccc(C(C)C)cc2)CC1	none (no result: TLR4 MyD88 comp)
CC1CN(C(=O)CS(=O)(=O)Cc2ccc(Cl)cc2)CC(C)O1 (stereo not given)	m5-HT2A agonist 14.7 (no result: TLR4 MyD88 comp) | MOR ag counter inactive | HTR2A ag conf inactive
O=C(NCCc1ccccc1)C1CCCN(c2ncnc3c2nc2n3CCCCC2)C1 (stereo not given)	m5-HT2A agonist 14.5 (no result: TLR4 MyD88 comp) | MOR ag counter inactive | HTR2A ag conf inactive
CC(=O)Nc1ccc(SC[C@H](CC(C)C)N2CCN(CCc3ccccc3)CCC2=O)cc1	m5-HT2A agonist 19 (no result: TLR4 MyD88 comp) | MOR ag counter inactive | HTR2A ag conf 17
Cc1ccc(CC(=O)N2CC(C)OC(C)C2)cc1 (stereo not given)	none
Cc1ccc(S(=O)(=O)NC2=NCN(CCN3CCOCC3)CN2)cc1	m5-HT2A agonist 17 | MOR ag counter inactive | HTR2A ag conf inactive
Cc1ccc(NC(=O)Nn2cnnc2)cc1	m5-HT2A agonist 16.2 (no result: TLR4 MyD88 comp) | MOR ag counter inactive | HTR2A ag conf inactive
Cc1cnc(CNc2nc3cc(-c4ccccc4C)sc3c(=O)n2C)cn1	none (no result: CRFBP-R2 block, TLR4 MyD88 comp, TLR9-MyD88 block)
O=C(c1ccco1)N1CCN(CCCCN2C(=O)c3ccccc3C2=O)CC1	m5-HT2A agonist 17.1 | MOR ag counter inactive | HTR2A ag conf 54.4
COCCN=c1scc(-c2ccco2)n1/N=C/c1ccc(O)c(O)c1O	m5-HT2A agonist 28 | MOR ag counter inactive | HTR2A ag conf 72
NCCc1ccc(O)c(O)c1	m5-HT2A agonist 42 | MOR ag counter inactive | HTR2A ag conf 140
COc1ccc(OCCNc2cc(N3CCCCC3)ccc2[N+](=O)[O-])cc1	none
O=S1(=O)N[C@@H](Cc2ccccc2)COc2cc(N3CCN(Cc4ccccc4F)CC3)ccc21	none (no result: CRFBP-R2 block, TLR4 MyD88 comp, TLR9-MyD88 block)
COc1cc(OC)c(NC(=O)C2CCCO2)cc1Cl (stereo not given)	m5-HT2A agonist 16.2 (no result: TLR4 MyD88 comp) | MOR ag counter inactive | HTR2A ag conf inactive
CN(Cc1ccccc1)C(=O)C(=O)c1ccccc1	none (no result: CRFBP-R2 block, TLR4 MyD88 comp, TLR9-MyD88 block)
O=c1[nH]cc(F)c(=O)n1C1OC(CO)C(O)C1O (stereo not given)	none (no result: CRFBP-R2 block, TLR4 MyD88 comp, TLR9-MyD88 block)
CCOC(=O)[C@]12CCC=C1N(Cc1cccc3ccccc13)C(=O)[C@H](CC(=O)NCc1ccc(C)o1)C2	none (no result: CRFBP-R2 block, TLR4 MyD88 comp, TLR9-MyD88 block)
CCOC(=O)C1=C(C)NC(C)=C(C(=O)OC)C1c1cccc(Cl)c1Cl (stereo not given)	none
Cc1cc(Br)cc(Cl)c1OCC(=O)N1CCN(C(=O)c2ccco2)CC1	none (no result: TLR4 MyD88 comp)
O=C(CNC(=O)c1ccc(Br)o1)NNC(=O)c1ccccc1O	m5-HT2A agonist 17 (no result: TLR4 MyD88 comp) | MOR ag counter inactive | HTR2A ag conf inactive
CC(C)C(=O)Nc1c2c(nn1-c1ccc(F)cc1)CSC2	m5-HT2A agonist 16 (no result: TLR4 MyD88 comp) | MOR ag counter inactive | HTR2A ag conf inactive
CC1(C(=O)NS(=O)(=O)c2cccc(C#N)c2)CCN1C(=O)Cc1ccc(Cl)cc1Cl (stereo not given)	none (no result: CRFBP-R2 block, TLR4 MyD88 comp, TLR9-MyD88 block)
CC1Nc2ncnc(N3CCc4ccccc4C3)c2N(Cc2ccccc2)C1=O (stereo not given)	none (no result: CRFBP-R2 block, TLR4 MyD88 comp, TLR9-MyD88 block)
